Screening data from PubChem.
Rows were chosen to be rich in hits. Some 4.3% of all compounds tested hit in one or more screens of this group.
CR mimetic SO = caloric restriction mimetics inhibiting age-related superoxide in yeast. S. cerevisiae aged cells, superoxide DHE fluorescence; hits give low values. superoxide response (% of plate mean), % at 10 µM. 0.18% of 330,000 active. AID 2690;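 active = superoxide response under a set limit, about three screen SD below normal, cut at about 65% in these data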;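 note: yeast aged for seven days with compound at 30 °C before DHE staining; 100% = average MFI of all compound-treated wells on the plate with controls excluded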
UBC13 polyUb = human UBC13 polyubiquitination inhibition; P61088; UBC13 polyubiquitin chain formation, TR-FRET; inhibition, % at 20 µM; 0.47% of 330,000 active; AID 485273; in the data active = inhibition above about 45%, passing the limit was not always enough; inconclusive = no clear call, values can overlap the other calls
Target sequence (P61088 whole entry, looked up): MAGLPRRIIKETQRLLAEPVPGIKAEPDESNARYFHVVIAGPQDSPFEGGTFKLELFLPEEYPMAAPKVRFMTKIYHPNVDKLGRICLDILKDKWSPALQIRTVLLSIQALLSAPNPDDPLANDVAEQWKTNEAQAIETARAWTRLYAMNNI
NALP1 yeast inh = blocks the NALP1 inflammasome reconstituted in yeast; 0.61% of 280,000 active; inhibition, % at 10 µM; AID 2071; S. cerevisiae NALP1/ASC/caspase-1 growth, X-gal OD620, 72 h; in the data active = inhibition mostly above about 24%, no sharp cut-off; inactive = mostly below about 32%
dFosB activator = mouse delta FosB homodimer activation; 0.99% of 340,000 active; purified delta FosB, TAMRA-CDK5 oligo fluorescence polarization; percent of positive-control signal above neutral wells; AID 493131; activation, % at 25 µM;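 active = mean activation above about 17%, with every replicate also reaching it, limit read from the data, passing the limit was not always enough; inconclusive = only one of the two conditions met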
Target sequence (P13346 whole entry, looked up): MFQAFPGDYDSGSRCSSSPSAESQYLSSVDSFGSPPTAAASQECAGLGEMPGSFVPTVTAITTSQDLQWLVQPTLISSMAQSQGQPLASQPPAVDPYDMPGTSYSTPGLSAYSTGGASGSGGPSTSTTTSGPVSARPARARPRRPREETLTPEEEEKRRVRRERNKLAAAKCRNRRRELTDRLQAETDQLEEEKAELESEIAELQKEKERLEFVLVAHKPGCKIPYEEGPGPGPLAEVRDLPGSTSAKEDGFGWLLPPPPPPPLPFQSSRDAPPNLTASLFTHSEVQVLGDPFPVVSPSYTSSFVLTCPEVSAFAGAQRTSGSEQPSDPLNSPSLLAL
NR3A LBD binder = modulators (binders) of human NR3A ligand-binding domain; NR3A LBD differential scanning fluorimetry, Tm shift; 0% = protein alone, 100% = glycine-bound protein; Tm shift relative to glycine control, % at 25 µM; 2.5% of 340,000 active;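 active = melting temperature shift of at least 10% of the positive control shift, at one fixed dose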
Casp3 UBC13 ctr = counter-screen for UBC13 inhibitors: human caspase-3 inhibition; shares compounds with UBC13 polyUb; Recombinant caspase-3, Caspase-Glo 3/7 luminescence, 60 min; inhibition, % at 20 µM; 4% of 1,400 active;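 active = mean inhibition across replicates above about 26%, limit read from the data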;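 note: plate controls were DMSO with caspase-3 for no effect and DMSO wells lacking enzyme for full effect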
UBC13 confirm = human UBC13 polyubiquitin inhibition, confirmed. shares compounds with UBC13 polyUb. UBC13 polyubiquitination, TR-FRET, biochemical. inhibition, % at 10 µM. 68% of 1,400 active; in the data active = inhibition above about 45%; inconclusive = no clear call, values can overlap the other calls
* marks the source's active call; other numbers are inactive results; u = inconclusive; x = no result shown; ! = repeats disagree.

SMILES	CR mimetic SO	UBC13 polyUb	NALP1 yeast inh	dFosB activator	NR3A LBD binder	Casp3 UBC13 ctr	UBC13 confirm
COc1ccc(OC)c(CCNC(=O)CCn2nc(C)c3c(C)n(-c4ccccc4)nc3c2=O)c1	113	7	18	-1	-1	x	x
CC(C)(C)N(Cc1ccccc1)C(=O)COC(=O)c1ccc(S(=O)(=O)N2CCOCC2)cc1	99	4	x	-11	3	x	x
COc1ccc(NC(=O)c2ccc(C#N)cc2)cc1NS(=O)(=O)c1ccc(F)cc1	97	11	35	-6	0	x	x
Cc1ccc(NC(=O)CS(=O)CC(=O)N(CC(=O)NC(C)(C)C)c2cccc(C)c2C)cc1 (configuration not stated)	102	-12	22	-9	-2	x	x
COc1cc2ccccc2cc1C(=O)Nc1ccc(O)cc1	100	6	5	-14	5	x	x
CCOC(=O)C1=C(c2ccccc2)NC(N)=NC1c1ccc(OCc2ccc(Cl)cc2)c(OC)c1 (configuration not stated)	106	49*	-4	-64	0	6	87*
Cc1ccsc1CNc1ncnc2ccc(-c3c(C)noc3C)cc12	108	46*	x	-4	-4	1	44
O=C(CCC(=O)c1ccc(F)cc1)Nc1cccc(C(F)(F)F)c1	128	-19	29	-6	-13	x	x
CCCC(C(=O)NC(C)(C)C)N(CC1CCCO1)C(=O)c1snc(C(N)=O)c1N (configuration not stated)	91	51*	5	4	-2	1	52*
CCC[C@@H](CN1CCC[C@H]1CN1C(N)=NC[C@@H]1Cc1ccccc1)N1C[C@@H](Cc2ccccc2)N(CCc2ccc(Cl)c(Cl)c2)C1=N	126	75*	x	7	-5	1	77*
C=CCn1c(SCCN2CCCC2)nc2c([nH]c3ccccc32)c1=O	108	-18	27	-5	-1	x	x
O=C(NCCCN1CCOCC1)c1cc2c([nH]c3ccccc32)c(-c2cccc(Br)c2)n1	94	51*	14	3	-8	-3	30
COc1cc(/C=N/NC(=O)CSCc2ccc([N+](=O)[O-])cc2)cc(OC)c1OC	87	86*	15	-2	-2	0	103*
COc1ccc(-c2sc3ccccc3c2-c2ccc(OCCN3CCCCC3)cc2)cc1	103	72*	x	u	2	-3	u
Cc1ccc(S(=O)(=O)N2CCCCC2)cc1NC(=O)c1cnccn1	x	0	x	-3	-1	x	x
Cc1nc(N)sc1-c1csc(Nc2ccc(Cl)cn2)n1	103	-8	-12	-1	6	x	x
CCC1(C)NC(=O)N(CC(=O)N2CCC(Cc3ccccc3)CC2)C1=O (configuration not stated)	112	64*	x	-2	-1	2	35
O=C(N/N=C\c1ccc(Cl)s1)C1COc2ccccc2O1 (configuration not stated)	104	4	x	3	1	x	x
C/C(CC(=O)Nc1ccc2c(c1)OCCO2)=N\NC(=O)Cc1ccc(Cl)cc1	102	17	13	-2	-1	x	x
CCN1CCN(Cc2ccc(NC(=O)c3ccc(C)c(NC(=O)c4cc(-c5ccc(Br)cc5)n[nH]4)c3)cc2C(F)(F)F)CC1	97	72*	x	-5	0	2	65*
CC(C)(C)CN1CCNC[C@H]1Cc1cccc2ccccc12	103	47*	x	-4	0	-4	31
N#Cc1ccc(S(=O)(=O)NC2CCCCNC2=O)cc1 (configuration not stated)	108	-1	3	-4	0	x	x
Cc1nn(Cc2ccccc2Cl)c(C)c1C(=O)NC1=NCCS1	103	-6	3	-4	-3	x	x
COc1ccccc1N1CCN(C(=O)c2cc(S(=O)(=O)N3CCOCC3)ccc2C)CC1	x	-7	x	-5	0	x	x
O=C(NCC1CCCO1)c1ccc([N+](=O)[O-])s1 (configuration not stated)	124	-11	-8	-3	-1	x	x
SMILES	CR mimetic SO	UBC13 polyUb	NALP1 yeast inh	dFosB activator	NR3A LBD binder	Casp3 UBC13 ctr	UBC13 confirm
Nc1nc(NCCc2ccccc2)nc(NCCO)c1[N+](=O)[O-]	89	5	7	-6	0	x	x
CCOC(=O)c1ccc(N2C=C(C(=O)OC)C(c3cccc(O)c3)C(C(=O)OC)=C2)cc1	96	18	5	-7	-442	x	x
Cc1ccc(COc2ccsc2C(=O)NN)cc1	96	12	25	0	-2	x	x
CCn1c(SCC(=O)Nc2nc(-c3ccc(C)cc3)cs2)nnc1-c1ccccc1	105	-1	13	-5	2	x	x
CCCCCCCNC(=O)C1(CC2CC(c3cccc(Br)c3)=NO2)CCNCC1 (configuration not stated)	102	96*	16	-4	-11	4	99*
COc1cccc(NC(=O)CSc2nc3ccccc3c(=O)n2Cc2cccs2)c1	98	61*	26	-4	-1	4	58*
CCOC(=O)c1ccc(NC(=O)Nc2ncc(Cl)cc2Cl)cc1	93	-1	x	x	x	x	x
CNC(=O)c1c(NC(=O)c2cccc(N3C(=O)CCC3=O)c2)sc2c1CCC2	106	50*	x	-10	-1	0	11
Oc1ccc(C2=NNC(=NCc3ccc4c(c3)OCO4)SC2)c(O)c1	100	45*	x	-13	-11	0	72*
CN1CCN(C2CCN(Cc3ccc(O)c4ncccc34)CC2)CC1	89	60*	x	5	-3	-1	70*
COc1ccc(/C=N/NC(=O)Cc2csc(Nc3cccc(C(F)(F)F)c3)n2)c(OC)c1	96	78*	8	-17	8	-2	69*
COc1cc(C(CCN2CCCC(C)C2)c2c(OC)cc(OC)c3c(-c4ccccc4)cc(=O)oc23)cc(OC)c1OC (configuration not stated)	x	65*	16	4	-3	-3	30
CCOc1cccc(C(=O)Nc2ccccc2C(=O)N2CCOCC2)c1	94	-2	3	-5	4	x	x
COc1cc(/C=C/C(=O)O)ccc1O	88	-4	x	5	1	x	x
Cc1ccc(C)c(S(=O)(=O)N2CCN(c3nc(-c4cccnc4)nc4ccccc34)CC2)c1	86	-2	x	-15	-5	x	x
Cc1ccc(-c2csc3nc4c5ccccc5c(NCCCN(C)C)nn4c(=O)c23)cc1	114	97*	14	1	-17	1	100*
COc1ccccc1NC(=O)c1cc(S(=O)(=O)NCc2ccccc2)ccc1F	94	63*	-1	-4	-12	0	75*
COC(=O)C1=C(C)N(Cc2ccccc2)C(=NCc2ccccc2)N[C@H]1c1cccc(F)c1	98	67*	30	-14	-3	-4	18
